Casp6 inh – human caspase-6 inhibitors, primary screen, biochemical, VEID-R110 fluorescence, single point, set 2. actives 0.53% (n = 350,000). purified caspase-6, Z-VEID-R110 cleavage fluorescence. AID 686996, 2013. inhibition, % at 12.5 µM;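 active means mean inhibition across replicates at least about 35%, with every replicate also reaching that limit, limit read from the data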;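 further: 0% = median of neutral control wells and 100% = no fluorescence left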
N-glyco inh – increase of ERlucT glycosylation luciferase signal, primary screen, N-linked glycosylation inhibitor project, D54 ERlucT cells, luminescence, set 2; D54 ERlucT glycosylation luciferase reporter, 24 h; percent of 100 nM tunicamycin response; reporter increase, % at 12.5 µM; actives 0.23% (n = 360,000); AID 588692, 2011;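 active means mean luciferase reporter signal, scaled so untreated is 0 and the glycosylation-blocking control 100, at or above a set limit in every replicate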;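 further: luciferase carries N-glycosylation sites so blocking glycosylation raises the light; 0% = median of neutral control wells and 100% = median of 100 nM tunicamycin wells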
HDAC3 inhib – HDAC3 deacetylase inhibitors, primary screen, biochemical, fluorescence, cell-free homogeneous. Histone deacetylase 3 (Homo sapiens), O15379. recombinant HDAC3, fluorogenic peptide/trypsin coupled. inhibition, % at 8.3 µM. actives 0.15% (n = 320,000). AID 2718, 2010; in the data active means inhibition above about 26%, passing the limit was not always enough
Keap1 Nrf2 FP – Keap1-Nrf2 protein-protein interaction inhibitors, primary screen, biochemical, fluorescence polarization, single point; Kelch-like ECH-associated protein 1 (Homo sapiens), Q14145; Keap1 Kelch-Nrf2 peptide fluorescence polarization, 1536-well; inhibition, % at 9.4 µM; actives 0.15% (n = 340,000); AID 504523, 2011; in the data active means inhibition above about 12%;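 further: human Keap1 Kelch domain with fluorescein labeled Nrf2 9mer peptide probe; 0% = neutral control wells and 100% = peptide positive control; higher means more block of Keap1 binding to Nrf2 peptide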
Target sequence (Q14145 whole entry, looked up, the tested form may be a part): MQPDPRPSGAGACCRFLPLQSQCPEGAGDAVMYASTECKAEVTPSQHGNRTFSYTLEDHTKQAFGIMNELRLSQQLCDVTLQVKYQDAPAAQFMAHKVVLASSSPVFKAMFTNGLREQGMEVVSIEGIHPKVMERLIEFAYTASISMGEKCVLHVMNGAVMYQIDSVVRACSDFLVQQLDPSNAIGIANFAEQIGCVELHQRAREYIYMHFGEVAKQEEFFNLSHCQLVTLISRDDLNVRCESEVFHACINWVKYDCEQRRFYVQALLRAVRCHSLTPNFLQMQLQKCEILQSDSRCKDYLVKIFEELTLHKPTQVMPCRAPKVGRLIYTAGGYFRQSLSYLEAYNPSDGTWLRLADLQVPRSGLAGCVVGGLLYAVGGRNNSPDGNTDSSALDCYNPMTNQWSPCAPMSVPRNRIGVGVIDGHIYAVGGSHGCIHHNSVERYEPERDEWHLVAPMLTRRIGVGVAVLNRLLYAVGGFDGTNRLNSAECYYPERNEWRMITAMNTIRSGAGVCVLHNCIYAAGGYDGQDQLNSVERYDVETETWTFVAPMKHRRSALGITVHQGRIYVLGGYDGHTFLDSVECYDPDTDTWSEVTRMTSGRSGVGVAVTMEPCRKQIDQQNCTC
LANA DNA inh – inhibitors of KSHV C-LANA binding to DNA, primary screen, biochemical, fluorescence polarization, FAM-LBS DNA, MBP-C-LANA, single point. inhibition, % at 9 µM. actives 0.078% (n = 340,000);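 active means highest replicate inhibition at or above 60% at 9 µM, even if other replicates fall short; inactive means all replicates below 60% inhibition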;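 further: 0% = neutral control wells and 100% = 4 µM acridine orange control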
NSD2 inh – NSD2 histone methyltransferase inhibitors, primary screen, biochemical, AlphaScreen, single concentration, set 2; Histone-lysine N-methyltransferase NSD2 (Homo sapiens), O96028; NSD2 peptide methylation, 120 min; inhibition, % at 12.5 µM; actives 0.54% (n = 310,000); AID 743445, 2014; in the data active means inhibition above about 50%
Active calls of the source: *; ? = inconclusive; . = not tested or not shown. Only some compounds are listed: those with a hit (about 1.1% of all), similar ones and a draw of the others.

SMILES	Casp6 inh	N-glyco inh	HDAC3 inhib	Keap1 Nrf2 FP	LANA DNA inh	NSD2 inh
C[C@@H]1CCCCO[C@H](CN(C)CC2CC2)[C@H](C)CN([C@H](C)CO)C(=O)c2cc(NS(=O)(=O)c3ccccc3)ccc2O1	-1	.	.	.	.	.
CCOc1ccccc1C(=O)Oc1ccc2ccc(O)cc2c1	.	.	.	.	.	1
C[C@H](CO)N1C[C@H](C)[C@@H](CN(C)C(=O)c2ccc3c(c2)OCO3)Oc2ncc(C#CCN(C)C)cc2C1=O	-1	.	.	.	.	.
CCCS(=O)(=O)c1ncc(Cl)c(C(=O)Nc2ccc(S(=O)(=O)Nc3ncccn3)cc2)n1	.	0	1	42*	0	-3
C[C@H]1CN([C@@H](C)CO)C(=O)c2cc(NC(=O)Cc3ccccc3)ccc2O[C@H]1CN(C)C(=O)Nc1cccc2ccccc12	4	.	.	.	.	.
C[C@H](CO)N1C[C@H](C)[C@@H](CN(C)CC2CC2)Oc2cc(C#CC3(O)CCCC3)ccc2S1(=O)=O	1	.	.	.	.	.
CN(C)S(=O)(=O)c1ccc(N2CCCC2)c(C(=O)Nc2ccccc2Br)c1	2	0	-2	-1	-1	0
Cc1[nH]n(-c2ccccc2)c(=O)c1C(c1cccc([N+](=O)[O-])c1)c1c(C)[nH]n(-c2ccccc2)c1=O	10	2	3	2	-1	24
COc1ccc(CN=C(N)N=C(N)N)cc1Cl	56*	-3	-7	-3	0	-8
CNC[C@H]1Oc2ncc(C#CCC3CCCC3)cc2C(=O)N([C@H](C)CO)C[C@H]1C	-2	.	.	.	.	.
CSc1nc(-c2ccco2)nn1C(=O)c1ccccc1	.	2	97*	-7	0	1
O=C(CCCN1C(=O)/C(=C\c2cccs2)SC1=S)Nc1ccc(O)cc1C(=O)O	14	0	6	-7	0	18
O=C(Oc1ccc(N(Cc2cccs2)C2=NS(=O)(=O)c3ccccc32)cc1)c1ccccc1	.	1	69*	1	-2	-1
CCCNC(=O)N(C)C[C@H]1Oc2cc(-c3ccncc3)ccc2S(=O)(=O)N([C@@H](C)CO)C[C@@H]1C	-4	.	.	.	.	.
CCCC(=O)Oc1ccc(N(C(=O)CCC)S(=O)(=O)c2cccs2)cc1	3	0	56*	3	-2	-10
Nc1c(N(CCC2=CCCCC2)C(=O)COc2ccc(F)cc2)c(=O)[nH]c(=O)n1Cc1ccccc1	.	55*	-31	-6	-1	0
COc1ccc(S(=O)(=O)N(C)C[C@@H]2OCCCC[C@H](C)Oc3ccc(NS(=O)(=O)c4ccc(F)cc4)cc3C(=O)N([C@@H](C)CO)C[C@H]2C)cc1	1	.	.	.	.	.
CC(C)C1N=C(c2ccc3c(c2)OCO3)CC(c2ccccc2O)N1 (stereo unspecified)	.	37*	4	-15	-1	-1
COc1ccc(S(=O)(=O)N(C)C[C@H]2Oc3c(NS(=O)(=O)c4cn(C)cn4)cccc3C(=O)N([C@@H](C)CO)C[C@@H]2C)cc1	0	.	.	.	.	.
C[C@@]12CCC=C[C@H]1[C@H](c1ccc(F)c(/C=C/c3ccccc3)c1)N(Cc1ccccc1)C2=O	6	-3	31*	1	-3	.
COc1cc2c(cc1OC)[C@@H]1Cc3cc4c(cc3[C@H](C2)N1C)OCO4	-4	0	34*	-5	3	.
COc1ccc(C(=O)N2CCSC2=S)cc1OC	.	1	?	-31	-1	-1
O=C1Cc2cc(S(=O)(=O)N3CCN(c4ccc(C(=O)O)cc4)CC3)ccc2N1	38*	2	.	.	.	.
COc1ccc(S(=O)(=O)N[C@@H]2CC[C@@H](CCn3cc(C(C)C)nn3)O[C@@H]2CO)cc1	1	.	.	.	.	.
C[C@@H]1CN([C@@H](C)CO)C(=O)c2cc(NS(=O)(=O)c3cccs3)ccc2O[C@H]1CN(C)Cc1ccccc1	-1	.	.	.	.	.
C[C@@H]1CN([C@@H](C)CO)C(=O)c2cc(NS(=O)(=O)c3cn(C)cn3)ccc2O[C@@H](C)CCCCO[C@H]1CN(C)C(=O)CCCN(C)C	1	.	.	.	.	.
COc1ccc2c(c1)[C@H]1[C@H](CO2)[C@H](c2ccccc2)[C@]2(C)C(=O)Nc3cc(Cl)ccc3C(=O)N12	.	64*	3	-7	3	.
CC(=O)Nc1cc(C(=O)OC(C(=O)c2ccccc2)c2ccccc2)ccc1C (stereo unspecified)	.	0	9	-1	-1	0

High-throughput results deposited in PubChem BioAssay by Broad Institute.
